From PubChem BioAssay
The source made the active and inactive calls.

Legend:
[1] = E. coli DRC41 culture turbidity changes, primary screen, E. coli filamentation inducer project, strain DRC41, OD650, 48 h (AID 1152);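 further: E. coli MC1000 strain DRC41 lacking acrAB efflux pump and sulA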; conditions: E. coli DRC41 (acrAB sulA), higher = more signal, called active from +8 up or from −8 down
[2] = small-molecule binders of probe aLefty1, primary screen, biochemical, small-molecule microarray, 635/667 nm fluorescence (AID 1153); conditions: higher = more signal;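 further: score merges spot fluorescence with signal-to-noise ratio from the scanned slide images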
[3] = PSAC antagonists in infected red cells, primary screen, cell-based, P. falciparum Indochina, OD700, 1 h (AID 1154); conditions: P. falciparum Indochina infected RBC osmotic lysis, higher = more signal, called active from +8 up or from −8 down
[4] = PSAC antagonists in infected red cells, primary screen, cell-based, P. falciparum Indochina, OD700, 2 h (AID 1155);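 further: lysis reports solute entry through the parasite surface anion channel PSAC; channel blockers reduce lysis of infected cells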; conditions: P. falciparum Indochina infected erythrocytes, osmotic lysis OD700; higher = more signal, called active from +8 up or from −8 down
[5] = osmotic lysis modulators in infected erythrocytes, primary screen, PSAC antagonist project, cell-based, P. falciparum Indochina, OD700, 3 h (AID 1156); conditions: higher = more signal, called active from +8 up or from −8 down
[6] = PSAC antagonists in infected red cells, primary screen, cell-based, P. falciparum Indochina, OD700, 18 h (AID 1157); conditions: P. falciparum Indochina infected erythrocytes, osmotic lysis OD700, 18 h; higher = more signal, called active from +8 up or from −8 down
[7] = modulators of S6 phosphorylation in cells, primary screen, cell-based, A549, cytoblot, luminescence, serum-stimulated (AID 1158); conditions: A549 phospho-S6 cytoblot, 5 h, higher = more signal;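 further: serum-stimulated A549 lung adenocarcinoma cells; signal is phosphorylated S6 detected by cytoblot immunostaining with HRP secondary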
[8] = target: NADPH oxidase 2 (Homo sapiens) (UniProt P04839); assay: NOX2-dependent H2O2 signal modulators, primary screen, NOX inhibitor project, cell-based, HEK293-NOX2, PMA-stimulated, Amplex Red fluorescence (AID 1159); conditions: 45 min, higher = more signal, called active from +8 up or from −8 down; further: test concentration not given here
[9] = target: NADPH oxidase 4 (Homo sapiens) (UniProt Q9NPH5); assay: NOX4-dependent H2O2 signal modulators, primary screen, NOX inhibitor project, cell-based, HEK293-NOX4, tetracycline-induced, Amplex Red fluorescence (AID 1160); conditions: 45 min, higher = more signal, called active from +8 up or from −8 down
[10] = target: NADPH oxidase 5 (Homo sapiens) (UniProt Q96PH1); assay: NOX5-dependent H2O2 signal modulators, primary screen, NOX inhibitor project, cell-based, HEK293-NOX5, Amplex Red fluorescence (AID 1161); conditions: HEK293-NOX5, ionomycin, 45 min, higher = more signal
[11] = A549 cell viability effects, profiling panel, calcein-AM fluorescence, 48 h, basal (AID 1162); conditions: higher = more signal; further: test concentration not given here
[12] = adipocyte viability effects, profiling panel, cell-based, 3T3-L1 adipocytes, calcein-AM fluorescence, 48 h, basal (AID 1163); conditions: 3T3-L1 adipocytes viability, higher = more signal; further: test concentration not given here
[13] = HepG2 cell viability effects, profiling panel, calcein-AM fluorescence, 48 h, basal (AID 1164); conditions: higher = more signal; further: test concentration not given here
[14] = MM1S cell viability effects, profiling panel, calcein-AM fluorescence, 48 h, basal (AID 1165); conditions: higher = more signal;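 further: viability of MM1S multiple myeloma cells under basal unstimulated conditions; test concentration not given here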
[15] = basal RPMI8226 viability, no added stimulus, profiling panel, cell-based, calcein-AM fluorescence, 48 h, PK04 Diversity Set (AID 1166); conditions: RPMI8226 myeloma viability, higher = more signal;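 further: cells grown under basal conditions without added stimulus; test concentration not given here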
[16] = basal HepG2 mitochondrial membrane potential changes, profiling panel, cell-based, JC-1 fluorescence, 24 h, 100 nL compound (AID 1167); conditions: higher = more signal; further: test concentration not given here
[17] = basal 3T3-L1 adipocyte mitochondrial potential changes, profiling panel, cell-based, JC-1 fluorescence, 3T3-L1 adipocytes, 24 h, 100 nL compound (AID 1168); conditions: JC-1 mitochondrial fluorescence, higher = more signal, called active from +8 up or from −8 down; further: test concentration not given here
[18] = basal RPMI8226 mitochondrial membrane potential changes, profiling panel, cell-based, JC-1 fluorescence, 24 h, 100 nL compound (AID 1169); conditions: RPMI8226 myeloma, JC-1 mitochondrial potential fluorescence, higher = more signal; further: test concentration not given here
[19] = basal MM1S mitochondrial membrane potential changes, profiling panel, cell-based, JC-1 fluorescence, 24 h, 100 nL compound (AID 1170); conditions: higher = more signal; further: test concentration not given here
[20] = A549 lung cancer cell viability effects, profiling panel, resazurin fluorescence, 24 h, PK04 Diversity Set (AID 1171); conditions: higher = more signal, called active from +8 up or from −8 down; further: test concentration not given here

Chain of NADPH oxidase 4 (Homo sapiens) (Q9NPH5 whole entry, looked up): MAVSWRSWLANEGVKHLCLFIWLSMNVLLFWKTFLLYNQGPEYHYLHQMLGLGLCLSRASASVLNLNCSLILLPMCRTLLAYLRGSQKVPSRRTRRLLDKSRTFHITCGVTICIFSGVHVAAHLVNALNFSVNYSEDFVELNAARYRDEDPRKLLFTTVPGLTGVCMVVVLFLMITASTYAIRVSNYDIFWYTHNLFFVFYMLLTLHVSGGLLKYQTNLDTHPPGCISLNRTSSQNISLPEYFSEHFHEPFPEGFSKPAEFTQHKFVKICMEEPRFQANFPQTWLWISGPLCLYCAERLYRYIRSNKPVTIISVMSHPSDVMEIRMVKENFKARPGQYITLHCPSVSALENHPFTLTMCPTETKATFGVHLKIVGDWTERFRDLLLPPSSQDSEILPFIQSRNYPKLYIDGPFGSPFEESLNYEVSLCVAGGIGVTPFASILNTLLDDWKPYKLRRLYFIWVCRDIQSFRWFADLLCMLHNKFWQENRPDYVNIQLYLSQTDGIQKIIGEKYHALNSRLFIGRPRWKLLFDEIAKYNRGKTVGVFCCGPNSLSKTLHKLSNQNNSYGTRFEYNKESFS
Chain of NADPH oxidase 5 (Homo sapiens) (Q96PH1 whole entry, looked up): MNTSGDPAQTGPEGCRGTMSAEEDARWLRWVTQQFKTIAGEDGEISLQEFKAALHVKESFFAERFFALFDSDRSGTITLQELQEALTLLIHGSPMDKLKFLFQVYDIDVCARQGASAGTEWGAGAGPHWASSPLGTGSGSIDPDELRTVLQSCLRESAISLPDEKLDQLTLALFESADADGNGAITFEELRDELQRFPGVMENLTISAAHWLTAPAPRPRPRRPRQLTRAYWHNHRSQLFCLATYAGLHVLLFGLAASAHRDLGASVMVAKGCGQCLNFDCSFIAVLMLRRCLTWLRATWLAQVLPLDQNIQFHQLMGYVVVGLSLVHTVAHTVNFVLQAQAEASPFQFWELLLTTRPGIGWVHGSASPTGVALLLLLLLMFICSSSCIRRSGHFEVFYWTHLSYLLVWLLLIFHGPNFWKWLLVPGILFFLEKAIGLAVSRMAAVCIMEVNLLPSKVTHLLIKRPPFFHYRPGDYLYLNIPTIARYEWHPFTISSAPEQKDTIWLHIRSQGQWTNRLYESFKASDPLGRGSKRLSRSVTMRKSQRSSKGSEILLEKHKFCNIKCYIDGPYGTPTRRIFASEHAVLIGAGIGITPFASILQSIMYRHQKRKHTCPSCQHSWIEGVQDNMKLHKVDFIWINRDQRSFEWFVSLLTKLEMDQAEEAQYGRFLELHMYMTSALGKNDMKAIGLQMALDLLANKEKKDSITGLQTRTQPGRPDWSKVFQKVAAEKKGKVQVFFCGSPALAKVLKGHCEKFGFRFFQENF
Chain of NADPH oxidase 2 (Homo sapiens) (P04839 whole entry, looked up): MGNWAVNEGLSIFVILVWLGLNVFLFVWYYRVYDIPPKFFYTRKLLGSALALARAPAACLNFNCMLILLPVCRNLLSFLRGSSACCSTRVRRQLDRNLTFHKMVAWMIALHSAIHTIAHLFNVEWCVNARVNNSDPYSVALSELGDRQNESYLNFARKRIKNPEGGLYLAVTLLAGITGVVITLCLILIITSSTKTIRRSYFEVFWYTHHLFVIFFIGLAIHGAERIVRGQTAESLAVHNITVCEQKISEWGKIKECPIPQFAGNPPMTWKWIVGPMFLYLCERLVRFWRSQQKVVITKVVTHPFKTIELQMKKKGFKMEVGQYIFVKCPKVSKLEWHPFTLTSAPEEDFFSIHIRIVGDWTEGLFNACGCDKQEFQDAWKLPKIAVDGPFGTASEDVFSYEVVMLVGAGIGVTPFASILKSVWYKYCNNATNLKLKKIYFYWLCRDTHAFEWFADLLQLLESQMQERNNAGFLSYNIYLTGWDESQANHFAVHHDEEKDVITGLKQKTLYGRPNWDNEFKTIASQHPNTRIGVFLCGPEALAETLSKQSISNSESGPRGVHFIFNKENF

SMILES | z-score [1] | composite z-score [2] | z-score [3] | z-score [4] | z-score [5] | z-score [6] | z-score [7] | z-score [8] | z-score [9] | z-score [10] | z-score [11] | z-score [12] | z-score [13] | z-score [14] | z-score [15] | z-score [16] | z-score [17] | z-score [18] | z-score [19] | z-score [20]
O=C1O[C@H](c2ccccc2)[C@H](c2ccccc2)N2[C@H]1[C@@H](C(=O)N1CCCCCCC1)[C@]1(C(=O)Nc3ccc(C#CCCO)cc31)[C@H]2c1ccccc1OCCO | 0.609 (inactive) | 2.89 | 1.54 (inactive) | 1.19 (inactive) | 2.13 (inactive) | 0.565 (inactive) | -0.319 | 1.31 (inactive) | 0.959 (inactive) | 1.67 | 0.405 | 0.911 | 0.518 | -1 | -3.71 | 0.42 | 0.757 (inactive) | -1.3 | -1.11 | 0.458 (inactive)
COCCOC(=O)N1C(=O)[C@@]2(c3cc(C#Cc4ccc(OC)cc4)ccc31)[C@H](c1ccccc1OCCO)N1[C@H](c3ccccc3)[C@H](c3ccccc3)OC(=O)[C@H]1[C@@H]2C(=O)NC[C@H](O)c1ccccc1 | 0.216 (inactive) | 0.396 | 2.92 (inactive) | 2.16 (inactive) | -0.76 (inactive) | 0.804 (inactive) | -0.325 | 1.16 (inactive) | 1.16 (inactive) | 0.967 | -0.796 | 1.02 | -0.206 | -0.889 | -2.23 | 0.117 | 3.21 (inactive) | -0.485 | -1.26 | -0.762 (inactive)
NC(=O)NCC#Cc1ccc2c(c1)[C@]1(C(=O)N2)[C@H](c2ccc(O)cc2)N2[C@H](c3ccccc3)[C@H](c3ccccc3)OC(=O)[C@H]2[C@@H]1C(=O)O | -0.876 (inactive) | -0.573 | 3.1 (inactive) | 0.179 (inactive) | 0.259 (inactive) | 0.485 (inactive) | -0.0856 | 0.879 (inactive) | -0.0146 (inactive) | -0.305 | 0.517 | 0.145 | 0.829 | 0.343 | -1.12 | -1.2 | -1.47 (inactive) | 0.183 | -0.713 | -0.397 (inactive)
NCCCCCNC(=O)[C@@H]1C[C@@H]2C(=O)N[C@@H](Cc3ccccc3)C(=O)N2[C@@H]1c1ccc(O)cc1 | -1.16 (inactive) | 0.176 | 1.24 (inactive) | 0.24 (inactive) | -0.648 (inactive) | -0.116 (inactive) | -0.358 | 0.713 (inactive) | 0.539 (inactive) | -0.657 | -0.119 | 0.588 | -0.0207 | -1.4 | -0.0144 | 0.181 | -0.0278 (inactive) | 0.00631 | 0.397 | -0.0029 (inactive)
Cc1ccc(S[C@]2(C(=O)NC3CC3)CC(=O)N(Cc3ccccc3)[C@@H]2c2ccc(CO)cc2I)cc1 | 1.24 (inactive) | 0.238 | 7.63 (inactive) | 1.12 (inactive) | -0.282 (inactive) | 0.401 (inactive) | 0.402 | 1.7 (inactive) | -1.16 (inactive) | 1.1 | 2.11 | 0.388 | 0.935 | -1.99 | -2.06 | 1.55 | 0.679 (inactive) | -0.525 | -1.26 | 0.618 (inactive)
CCCC[C@@H]1C[C@H]1[C@@H](NC(=O)C(C)(C)C)c1ccc(C(F)(F)F)cc1 | -2.06 (inactive) | 0.718 | 5.74 (inactive) | 0.367 (inactive) | 1.01 (inactive) | -1.37 (inactive) | 2.6 | -4.58 (inactive) | -4.44 (inactive) | -5.62 | -1.63 | 0.434 | -1.6 | -2.43 | -3.05 | -0.754 | -1.64 (inactive) | -0.204 | -1.8 | 0.419 (inactive)
COC(=O)[C@@]1(Cc2ccc(F)cc2)[C@H]2c3cc(C(=O)N(C)C)n(Cc4ccccc4)c3C[C@H]2CN1C(=O)c1ccccc1 | -1.39 (inactive) | 0.342 | 2.6 (inactive) | 0.672 (inactive) | 0.657 (inactive) | 1.23 (inactive) | -0.231 | 1.01 (inactive) | 0.734 (inactive) | 1.89 | -0.799 | -0.184 | -0.344 | -0.812 | -0.997 | 0.746 | -0.85 (inactive) | -0.28 | -0.529 | -0.631 (inactive)
C[N+](C)(C)CCCCNC(=O)[C@H]1C[C@H]2C(=O)N3CCC[C@H]3C(=O)N2[C@H]1c1cccc(OCCO)c1 | 0.364 (inactive) | 0.0861 | 3.34 (inactive) | 0.503 (inactive) | -0.78 (inactive) | 0.277 (inactive) | -0.555 | -1.52 (inactive) | 0.00366 (inactive) | -1.41 | -0.591 | -0.682 | -0.545 | 0.129 | 0.157 | -0.901 | -0.186 (inactive) | -0.0988 | -0.193 | -0.699 (inactive)
COCCCNC(=O)[C@@]1(C)c2ccccc2C(=O)N(C(C)C)[C@H]1c1ccc(CO)cc1 | -0.794 (inactive) | 0.163 | 0.877 (inactive) | -0.057 (inactive) | 0.386 (inactive) | 0.743 (inactive) | -0.504 | -0.636 (inactive) | 0.43 (inactive) | -0.249 | -0.276 | -0.208 | -0.51 | 0.0651 | 0.532 | 0.043 | 0.304 (inactive) | 0.887 | -0.441 | 0.601 (inactive)
